# Results filed as inconclusive are left out. Calls of active or inactive are those of the source. The call rests on the fitted dose curve; in most records, active means well fitted activation curve with a large enough effect in the repeat runs; inconclusive means weak or mixed curves; inactive means no such curve, though single readings can be large or run the other way.
# Assay: qHTS assay for small molecules that induce genotoxicity in human embryonic kidney cells expressing luciferase-tagged ATAD5 (AID 651632); further: nearly all actives have a fitted effect of over 15% in size
# Conditions: HEK293T ATAD5-luciferase induction, 16 h; series mostly up to 83.3 µM; activation: at the top concentration
# Excerpt: U.S. Tox21 Program National Center for Advancing Translational Sciences [NCATS] NIH Chemical Genomics Center [NCGC] U.S. Environmental Protection Agency [EPA] National Institutes of Environmental Health Sciences [NIEHS] National Toxicology Program [NTP] U.S. Food and Drug Administration [FDA] Tox21 Assay Overview: As cancer cells divide rapidly and during every cell division they need to duplicate their genome by DNA replication. The failure to do so results in the cancer cell death. Based on this concept, many chemotherapeutic agents were developed but have limitations such as low efficacy and severe side effects etc. A new cell based assay was developed to find the compounds that effectively block DNA replication either by directly damaging DNA or by inhibiting other cellular mechanisms. Enhanced Level of Genome Instability Gene 1 (ELG1; human ATAD5) protein levels increase in response to various types of DNA damage. Using a luciferase reporter-gene tagged with ATAD5, a cell-based assay [developed by Kyungjae Myung, NHGRI, NIH] was used to measure the induction of ATAD5 in human embryonic kidney cells (HEK293T). So, increase in luciferase activity can be used to identify the compounds that cause genetic stress.
# Tox21 Assay Protocol Summary: For genotoxicity screening, 2,000 cells in 5 uL/well were dispensed into white, solid-bottom 1536-well plates using a Multidrop Combi (Thermo Scientific) dispenser. Following transfer of 23 nL compound or DMSO vehicle by a pin tool, the plates were incubated 16 hr at 37C and 5% CO2. 5 ul Amplite (AAT Bioquest, Inc.) was then added to each plate and following 30 min incubation at room temperature, luciferase activity was quantified on a ViewLux CCD-based plate reader.
# On the % scale 0 is the no-effect control and ±100 the full control effect.
Structure (SMILES),activation,Potency
CC(=O)OCC(C)C,2.08% (inactive),
CCN(CC)C(=O)N1CCN(C)CC1,-2.17% [at 39.1 µM] (inactive),
COC(OC)OC,0.348% (inactive),
COc1ccc(/C=C/C(=O)c2ccc(OC)cc2OC)cc1,3.66% (inactive),
c1ccc(CCCc2ccncc2)cc1,-3.71% (inactive),
O=C(O)c1cccc(C[C@@H]2COc3ccc(OCc4nc5cc(F)ccc5s4)cc3[C@@H]2O)c1,2.53% (inactive),
CN1CCCN(C(c2ccccc2)c2ccc(Cl)cc2)CC1 (stereo not given),-4.74% (inactive),
CC(C)N(C)C,1.07% (inactive),
CN=C(N)NC(=O)Nc1c(C)cccc1C,1.78% (inactive),
CCOC(=O)c1ccc(NC(=O)CN2CCCCC2)cc1,3.97% (inactive),
BrC(Br)C(Br)Br,-1.08% (inactive),
O=C1c2ccccc2C(=O)c2c(O)ccc(O)c21,-10.3% (inactive),
CCC(CO)(CO)[N+](=O)[O-],2.5% (inactive),
C[C@@H]1C[C@H]2[C@@H]3CCC4=CC(=O)C=C[C@]4(C)[C@@]3(F)[C@@H](O)C[C@]2(C)[C@@]1(O)C(=O)COP(=O)(O)O,3.17% (inactive),
CC[C@H]1OC(=O)[C@H](C)[C@@H](O[C@H]2C[C@@](C)(OC)[C@@H](O)[C@H](C)O2)[C@H](C)[C@@H](O[C@@H]2O[C@H](C)C[C@H](N(C)C)[C@H]2O)[C@](C)(O)C[C@@H](C)/C(=N\OCOCCOC)[C@H](C)[C@@H](O)[C@]1(C)O,,inactive
Nc1c(Cl)cc(Cl)cc1[N+](=O)[O-],3.26% (inactive),
CC(C)Cc1ccc(CC(=O)O)cc1,-0.387% (inactive),
c1ccc2sc(SSc3nc4ccccc4s3)nc2c1,2.72% (inactive),
NC(=O)CCCCC(N)=O,2.41% (inactive),
CCN(CC)CCOc1ccccc1C(=O)CCc1ccccc1,-7.86% (inactive),

Structure (SMILES),activation,Potency
COC(=O)c1sccc1S(N)(=O)=O,2.86% (inactive),
O=[N+]([O-])c1ccc2ncccc2c1,-8.01% (inactive),
C=CC(=O)O,,inactive
CCCCCc1ccco1,-3.31% (inactive),
CC(=O)NCCO,1.05% (inactive),
O=C1OC[C@H](Cc2cccc(O)c2)[C@H]1Cc1cccc(O)c1,-3.62% [at 39.1 µM] (inactive),
CC(C)(C)S,-0.82% [at 95.3 µM] (inactive),
Cc1ccc2c(c1)CCCN2,-2.22% (inactive),
Nc1cccc2c(N)cccc12,3.94% (inactive),
CC1=CC[C@@]23C[C@@H]1C(C)(C)[C@@H]2CC[C@H]3C,1.92% (inactive),
CC12CC3CC(C)(C1)CC(N)(C3)C2,-5.29% (inactive),
CC1CCCC(=O)C1=O (stereo not given),0.251% (inactive),
CC(C)(C(=O)c1cccnc1)c1cccnc1,-1.14% [at 39.1 µM] (inactive),
CC(C)(C)NCC(O)COc1cccc2c1C[C@H](O)[C@H](O)C2 (stereo not given in full),-4.98% [at 39.1 µM] (inactive),
O=C1CC[C@@H](C(=O)O)N1,0.21% (inactive),
Cc1cn([C@H]2C[C@H](F)[C@@H](CO)O2)c(=O)[nH]c1=O,1.24% (inactive),
Cc1ccc2c(c1[N+](=O)[O-])C(=O)c1ccccc1C2=O,3.52% (inactive),
CO[C@@H]1[C@@H](OC)[C@H](C)[C@@](O)(CC(=O)O)O[C@H]1[C@H](C)[C@H]1O[C@@]2(CC[C@@](C)([C@H]3CC[C@@](C)([C@@H]4O[C@@H]([C@H]5O[C@](C)(O)[C@H](C)C[C@@H]5C)C[C@@H]4OC4C[C@H](OC)[C@@H](OC)[C@H](C)O4)O3)O2)C[C@H](O)[C@H]1C (stereo not given in full),0.674% (inactive),
CCCCCCC(CO)CCCC (stereo not given),-2.9% (inactive),
CCN(CC)CCNC(=O)c1cc(Cl)c(N)cc1OC,1.47% (inactive),

# From PubChem BioAssay (Tox21)
